Screens (PubChem BioAssay)
Hits are enriched below; roughly 2.4% of the tested compounds scored in any of these assays.
INS-1E GSIS act: GLuc luminescence reporter in INS-1E cells, primary screen for activators of glucose-dependent secretion of insulin; INS-1E GLuc reporter insulin secretion, 2-3 h; activation, % at 16.6 µM; 370,000 compounds, 0.61% hits;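 active = lowest replicate activation of at least 40%, so every replicate reaches that level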;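 also: 0% = median of neutral control wells and 100% = median of IBMX positive control wells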
MITF act: increases MITF-driven TRPM1 promoter luciferase signal. activation, % at 12.5 µM. AID 588334. SK-MEL-5 TRPM1-promoter luciferase, 24 h; % of positive control, neutral wells = 0. 300,000 compounds, 0.75% hits;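 active = mean activation of at least 80% with every replicate also reaching 80%; inconclusive = mean reaches 80% but some replicate falls short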;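 also: 0% = neutral control wells and 100% = parthenolide positive control wells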
miR-122 sensor: blocks miR-122 activity in Huh7 sensor cells | 340,000 compounds, 0.3% hits | activation (reporter increase), % at 12.5 µM | Huh7 miR-122 Renilla luciferase sensor, 48 h; neutral wells = 0, positive control = 100;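 active = mean replicate activation score at least 90 and every replicate individually at or above 90; inconclusive = only one of the two criteria met; inactive = neither criterion met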;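 also: higher luciferase means less miR-122 activity so hits act as miR-122 inhibitors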
Wnt act: activators of Wnt/beta-catenin signaling; Wnt/beta-catenin reporter cell assay, activator, plate reader; activation, % at 9.35 µM; 300,000 compounds, 1.2% hits; in the data active = activation above about 30%, passing the limit was not always enough; inconclusive = no clear call, values can overlap the other calls;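 also: 0% = neutral control wells and 100% = positive control wells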
NSD2 HMT inh: NSD2 (human) methyltransferase inhibition. O96028. NSD2 peptide methylation, AlphaScreen, 120 min. inhibition, % at 12.5 µM. 310,000 compounds, 0.54% hits. AID 743445
Target sequence (O96028 whole entry, looked up): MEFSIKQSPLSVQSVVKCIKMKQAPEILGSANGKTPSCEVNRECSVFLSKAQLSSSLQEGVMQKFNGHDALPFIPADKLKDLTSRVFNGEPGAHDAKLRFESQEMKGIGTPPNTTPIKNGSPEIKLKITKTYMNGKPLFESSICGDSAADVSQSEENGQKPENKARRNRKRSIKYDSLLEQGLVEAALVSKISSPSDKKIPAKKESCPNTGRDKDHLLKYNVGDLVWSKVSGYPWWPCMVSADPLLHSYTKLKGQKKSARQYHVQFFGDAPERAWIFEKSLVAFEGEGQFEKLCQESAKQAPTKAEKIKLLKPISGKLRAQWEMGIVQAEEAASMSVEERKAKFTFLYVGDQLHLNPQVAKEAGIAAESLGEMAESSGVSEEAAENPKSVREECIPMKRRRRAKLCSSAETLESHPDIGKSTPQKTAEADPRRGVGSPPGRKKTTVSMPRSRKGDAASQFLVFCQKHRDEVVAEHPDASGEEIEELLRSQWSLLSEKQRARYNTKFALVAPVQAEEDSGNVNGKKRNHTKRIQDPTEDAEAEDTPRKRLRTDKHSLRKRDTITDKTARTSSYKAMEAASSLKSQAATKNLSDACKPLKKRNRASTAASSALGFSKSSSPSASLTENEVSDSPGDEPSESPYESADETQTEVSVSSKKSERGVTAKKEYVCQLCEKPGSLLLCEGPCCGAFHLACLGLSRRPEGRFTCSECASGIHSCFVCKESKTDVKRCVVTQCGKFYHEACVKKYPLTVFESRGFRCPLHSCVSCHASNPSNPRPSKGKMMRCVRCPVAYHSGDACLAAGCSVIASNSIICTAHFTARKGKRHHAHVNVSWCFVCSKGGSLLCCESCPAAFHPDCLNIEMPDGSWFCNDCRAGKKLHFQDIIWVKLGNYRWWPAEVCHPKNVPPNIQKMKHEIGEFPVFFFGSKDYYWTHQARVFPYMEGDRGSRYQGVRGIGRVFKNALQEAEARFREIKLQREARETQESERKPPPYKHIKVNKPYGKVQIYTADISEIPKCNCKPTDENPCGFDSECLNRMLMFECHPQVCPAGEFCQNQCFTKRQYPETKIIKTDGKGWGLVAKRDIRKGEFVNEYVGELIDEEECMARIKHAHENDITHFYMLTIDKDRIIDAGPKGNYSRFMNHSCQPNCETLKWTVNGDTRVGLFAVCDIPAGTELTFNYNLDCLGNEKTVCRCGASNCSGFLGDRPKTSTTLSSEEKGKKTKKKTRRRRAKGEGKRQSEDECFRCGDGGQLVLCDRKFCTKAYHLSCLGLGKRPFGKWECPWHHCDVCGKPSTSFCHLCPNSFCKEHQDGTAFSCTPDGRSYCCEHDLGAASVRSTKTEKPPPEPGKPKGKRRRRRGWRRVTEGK
DYRK1A inh: blocks rat Dyrk1A kinase activity | Q63470 | ADP-Glo luminescence, NFATc1 peptide | inhibition, % at 12.5 µM | 310,000 compounds, 0.43% hits;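 also: plate controls were vehicle with enzyme for no effect and no enzyme for full effect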
Starred values were filed as active, the others as inactive; ? = inconclusive; / = not tested or not shown; [ ] = another dose, or the depositor's remark. Rule as the data show it, unless noted: active = inhibition above about 50%; inactive = the rest.

SMILES | INS-1E GSIS act | MITF act | miR-122 sensor | Wnt act | NSD2 HMT inh | DYRK1A inh
COc1ccc2nc3ccccc3nc2c1NC(=O)c1ccc(Cl)cc1Cl | 87* | 14 | -6 | / | 2 | -8
O=C(COC(=O)c1cccc(F)c1)Nc1ccc2c(c1)OCCO2 | 2 | 9 | / | 32* | -4 | -3
COc1ccc(-c2ccc3c(c2)O[C@H](CN(C)CC2CCOCC2)[C@H](C)CN([C@@H](C)CO)S3(=O)=O)cc1 | 10 | / | 17[16.7 µM] | / | / | /
CC(C)(C)S(=O)(=O)c1cnc(-c2ccccn2)nc1N | 12 | 2 | / | 4 | -2 | -6
Cc1ccccc1-c1nc(Cc2ccccc2)no1 | / | 118* | -2 | 17 | -3 | -5
Cc1ccc(/C=N/Nc2ccccn2)s1 | 5 | 104* | 0 | 19 | 6 | 1
Cc1ccc(-c2ccc3c(c2)O[C@H](CN(C)Cc2ccc(F)cc2)[C@@H](C)CN([C@H](C)CO)S3(=O)=O)cc1 | -10 | / | 98*[16.7 µM] | / | / | /
O=C(Nc1cccnc1)c1ccc(Oc2ccccc2)cc1 | -23 | 52 | 2 | 41* | / | -1
Cc1cc(C(=O)Nc2ccc3c(c2)OCO3)no1 | -4 | 106* | -3 | 22 | -1 | -4
CCN(CC)C(=O)c1csc(Nc2ccc(C)cc2)n1 | / | / | 5 | / | 4 | 0
CCCCNc1c(-c2ccc(SC(C)CC)cc2)nc2ccccn12 (centres undefined) | 24 | ? | / | 19 | -3 | 18
Cc1ccccc1NC(=O)Nc1ccc2c(c1)C(=O)N(C)[C@H]1CC[C@@H](CC(=O)O)O[C@H]1CO2 | -1 | / | -46[16.7 µM] | / | / | /
O=C1C(=Cc2cccn2-c2ccc(O)cc2)C(=O)c2ccccc21 | / | 1 | 6 | / | 2 | 1
COc1cc(Cl)ccc1OCc1cc(C(=O)N2CCCC(OC)C2)no1 (centres undefined) | 15 | 55 | 3 | 45* | -3 | -2
COc1ccc(-c2nnc(N)s2)cc1 | / | 13 | 2 | 13 | -1 | 25
COc1ccc2oc(=O)c(C(=O)N3CCN(c4ccccc4C)CC3)cc2c1 | / | 105* | -4 | 49* | 2 | 11
NC(=O)c1ccc(-c2ncc(-c3ccccc3)o2)cc1 | 11 | -50 | 12 | / | 13 | 11
CCCNC(=O)N1C[C@@H](C)[C@@H](OC)CN(C)C(=O)c2ccc(NC(=O)C3CCC3)cc2OC[C@H]1C | 3 | / | / | / | / | /
C[C@H]1CN([C@@H](C)CO)C(=O)c2cccc(NC(=O)c3ccncc3)c2O[C@@H]1CN(C)C(=O)NC1CCCCC1 | 3 | / | -6[16.7 µM] | / | / | /
C(=N\Nc1nc2ccccc2s1)/c1ccccn1 | 11 | / | / | -12 | 2 | /
O=C(c1cccs1)c1coc2ccc(O)cc12 | 18 | 94* | -2 | 51* | -2 | 14
Oc1ccccc1/C=N/N1CCN(c2ccccn2)CC1 | 6 | 71 | -2 | 38* | 1 | 0
COC(=O)c1ccccc1NC(=O)c1ccc(-c2ccccc2F)o1 | 7 | 51 | / | 12 | -2 | 3
CCOC(=O)N1CCC(NC(=O)c2cc3sccc3n2CC)CC1 | 20 | -2 | 5 | -2 | 2 | -1
CC(=O)Oc1oc(-c2ccccc2)nc1C=Nc1ccc(N(C)C)cc1 | / | / | -3 | 6 | 0 | 2
SMILES | INS-1E GSIS act | MITF act | miR-122 sensor | Wnt act | NSD2 HMT inh | DYRK1A inh
CC(=O)N1[C@@H](CO)[C@H](c2ccccc2)C12CN(C(=O)c1ccccc1)C2 | 7 | / | / | / | / | /
C[C@H](O)C#Cc1cnc2c(c1)C(=O)N([C@@H](C)CO)C[C@H](C)[C@H](CN(C)C(=O)c1ccncc1)O2 | 9 | / | 0[16.7 µM] | / | / | /
CCOC(=O)C1(Cc2ccccc2)CCCN(C(=O)C=C(C)C)C1 (centres undefined) | -1 | 88* | -4 | 4 | 35 | 1
O=C(Nc1ccc2c(c1)OCO2)c1cc(-c2cccc(O)c2)on1 | 4 | 115* | -3 | 21 | 1 | -1
C[C@H]1CN([C@@H](C)CO)S(=O)(=O)c2ccc(C#CC(C)(C)O)cc2O[C@H]1CN(C)C | 15 | / | -7[16.7 µM] | / | / | /
O=C1CC(c2ccco2)CC2=C1C=Nc1ccccc1N2 (centres undefined) | / | -4 | -1 | 45* | 2 | 2
Cc1ccc(S(=O)(=O)Nc2ccc3c(c2)C(=O)N([C@@H](C)CO)C[C@@H](C)[C@@H](CN(C)C(=O)NC2CCCCC2)OCCCC[C@@H](C)O3)cc1 | -7 | / | -5[16.7 µM] | / | / | /
CN1C(=O)c2cc(NC(=O)c3cccc(F)c3)ccc2OC[C@@H]2O[C@H](CC(=O)O)CC[C@@H]21 | 22 | / | -17[16.7 µM] | / | / | /
O=C(CSc1nc(-c2ccccc2)ns1)N1CCOCC1 | 22 | 51 | / | 12 | / | /
Cc1noc(C)c1NC(=O)Nc1cccc2c1O[C@@H](CN(C)Cc1ccc(Cl)c(Cl)c1)[C@@H](C)CN([C@H](C)CO)C2=O | -3 | / | 114*[16.7 µM] | / | / | /
COCc1nc2oc3ccccc3c(=O)c2cc1C(=O)OC | -3 | 88* | -2 | 17 | 1 | 4
Nc1nonc1-c1noc(COc2ccccc2Cl)n1 | / | 113* | -6 | 43* | -5 | /
O=C(Nc1nc2c(s1)CCCC2)c1ccc2ncsc2c1 | / | / | -4 | 42* | / | 48
C(=NOCCc1ccccc1)c1ccncc1 | / | 91* | -6 | 0 | 2 | 3
CC(C)(C)c1ccc(C(=O)Nc2cccc([N+](=O)[O-])c2)cc1 | -20 | 88* | / | / | -2 | 9
CCS(=O)(=O)N(C)C[C@@H]1N[C@H](CO)[C@@H]1c1ccc(C#CC(C)C)cc1 | 10 | / | / | / | / | /
COc1ccc(-c2cc(C(=O)Nc3cc(C)ccc3O)no2)cc1 | 4 | 41 | -2 | -6 | 1 | -2
COc1c(C(=O)NNC(=O)c2ccccc2Cl)csc1Br | -10 | / | / | 41* | 0 | -1
CC(C)CC#Cc1ccc2c(c1)O[C@@H](CN(C)Cc1ccc(F)cc1)[C@H](C)CN([C@H](C)CO)S2(=O)=O | 46* | / | -6[16.7 µM] | / | / | /
CN(C)C(=O)c1cccc(-c2ccc3c(c2)[C@@H]2[C@@H](CCN2Cc2ccccc2F)[C@H](CO)N3)c1 | 5 | / | -9[16.7 µM] | / | / | /
c1ccc(OCc2cc(-c3ccccc3)no2)cc1 | 27 | 71 | / | ? | -10 | -4
NC(=O)NC(=O)COC(=O)c1ccccc1Oc1ccccc1 | / | 0 | 2 | / | 0 | 6
O=S(=O)(N[C@H]1CC[C@H](CCn2cc(C3CC3)nn2)O[C@@H]1CO)c1ccc(F)cc1 | -14 | / | 3[16.7 µM] | / | / | /
